Measurements from the supplement of paper PMC11732987, “Enantioselective OTUD7B fragment discovery through chemoproteomics screening and high-throughput optimisation” (Communications Chemistry, 2025).

How the values were obtained:
Assay in all cases: log2 ratio of Biotin-Ahx-Ub-VS probe labelling (fragment/DMSO); higher = less target engagement (more negative = stronger competition), active = hit call of the paper (q ≤ 0.05, log2 ratio ≤ -1)
Conditions in all cases: compound concentration: 200 uM; treatment time: 3 h
ALG13 = biological target: T1, ALG13 (UniProt Q9NP73)
T1 sequence (whole entry): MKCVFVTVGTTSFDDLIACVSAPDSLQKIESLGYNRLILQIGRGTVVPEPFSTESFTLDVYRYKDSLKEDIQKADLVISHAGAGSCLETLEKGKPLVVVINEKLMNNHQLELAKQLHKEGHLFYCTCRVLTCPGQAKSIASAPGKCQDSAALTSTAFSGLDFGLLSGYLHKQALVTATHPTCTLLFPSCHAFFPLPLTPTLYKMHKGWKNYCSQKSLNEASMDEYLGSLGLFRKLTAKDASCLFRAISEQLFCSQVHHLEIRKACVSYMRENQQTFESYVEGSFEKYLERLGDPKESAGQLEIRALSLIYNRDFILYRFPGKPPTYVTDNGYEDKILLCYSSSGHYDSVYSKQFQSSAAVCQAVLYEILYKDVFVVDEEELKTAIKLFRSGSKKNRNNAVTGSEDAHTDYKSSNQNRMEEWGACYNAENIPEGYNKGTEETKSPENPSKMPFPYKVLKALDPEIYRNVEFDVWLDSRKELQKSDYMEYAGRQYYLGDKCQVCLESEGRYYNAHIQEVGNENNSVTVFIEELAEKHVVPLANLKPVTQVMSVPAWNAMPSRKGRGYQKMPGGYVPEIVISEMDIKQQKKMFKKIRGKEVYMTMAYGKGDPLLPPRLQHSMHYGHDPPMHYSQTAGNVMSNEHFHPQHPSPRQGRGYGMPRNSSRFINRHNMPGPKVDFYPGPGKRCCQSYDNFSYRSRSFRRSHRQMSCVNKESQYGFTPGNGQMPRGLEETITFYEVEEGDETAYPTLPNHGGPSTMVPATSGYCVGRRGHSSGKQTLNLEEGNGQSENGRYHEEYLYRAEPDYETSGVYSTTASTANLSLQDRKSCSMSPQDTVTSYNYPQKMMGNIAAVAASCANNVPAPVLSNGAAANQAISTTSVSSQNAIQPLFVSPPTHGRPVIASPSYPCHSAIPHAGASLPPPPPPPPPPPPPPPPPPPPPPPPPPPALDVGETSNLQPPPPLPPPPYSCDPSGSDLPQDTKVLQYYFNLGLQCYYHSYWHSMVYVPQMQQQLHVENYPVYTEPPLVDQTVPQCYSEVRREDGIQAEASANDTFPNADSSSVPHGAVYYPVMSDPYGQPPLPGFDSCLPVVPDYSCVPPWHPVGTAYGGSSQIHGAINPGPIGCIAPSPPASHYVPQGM
Method in brief: (§1)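 Average log2 ratios of fragment over vehicle were obtained by unpaired t-test from global-median-normalised Spectronaut label-free quantities. Proteins with ≥2 unique peptides were included. HEK293T lysate (495 µg per sample) was treated in triplicate with fragment at 200 µM or vehicle for 3 h, then with Biotin-Ahx-Ub-VS at 0.5 µM final for 1 h, and labelled DUBs were NeutrAvidin-enriched and run by diaPASEF LC-MS/MS.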

ATXN3 = ATXN3 (UniProt P54252)
Method in brief: as §1

BAP1 = biological target: T2, BAP1 (UniProt Q92560)
T2 sequence (whole entry): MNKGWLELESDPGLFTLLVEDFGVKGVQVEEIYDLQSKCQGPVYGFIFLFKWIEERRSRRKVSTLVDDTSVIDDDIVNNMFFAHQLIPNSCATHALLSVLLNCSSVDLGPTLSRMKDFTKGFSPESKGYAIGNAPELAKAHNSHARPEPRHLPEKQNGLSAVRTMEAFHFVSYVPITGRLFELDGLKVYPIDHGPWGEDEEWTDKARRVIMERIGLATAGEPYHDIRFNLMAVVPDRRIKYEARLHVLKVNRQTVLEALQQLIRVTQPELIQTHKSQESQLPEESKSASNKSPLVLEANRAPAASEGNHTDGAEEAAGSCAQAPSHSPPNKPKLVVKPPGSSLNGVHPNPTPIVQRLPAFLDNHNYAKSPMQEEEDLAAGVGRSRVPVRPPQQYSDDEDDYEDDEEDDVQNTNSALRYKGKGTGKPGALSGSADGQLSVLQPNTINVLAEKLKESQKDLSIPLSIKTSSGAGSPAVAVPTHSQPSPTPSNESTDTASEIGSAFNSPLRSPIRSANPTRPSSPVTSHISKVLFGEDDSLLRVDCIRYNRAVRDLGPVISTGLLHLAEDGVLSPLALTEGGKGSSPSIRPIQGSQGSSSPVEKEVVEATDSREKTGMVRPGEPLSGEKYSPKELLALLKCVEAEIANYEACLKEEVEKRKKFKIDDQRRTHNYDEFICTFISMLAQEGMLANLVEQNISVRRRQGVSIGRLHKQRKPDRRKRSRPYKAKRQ
Method in brief: as §1

EIF3F = EIF3F (UniProt O00303)
Method in brief: as §1

EIF3H = EIF3H (UniProt O15372)
Method in brief: as §1

FAM105A = biological target: T3, FAM105A (UniProt Q9NUU6)
T3 sequence (whole entry): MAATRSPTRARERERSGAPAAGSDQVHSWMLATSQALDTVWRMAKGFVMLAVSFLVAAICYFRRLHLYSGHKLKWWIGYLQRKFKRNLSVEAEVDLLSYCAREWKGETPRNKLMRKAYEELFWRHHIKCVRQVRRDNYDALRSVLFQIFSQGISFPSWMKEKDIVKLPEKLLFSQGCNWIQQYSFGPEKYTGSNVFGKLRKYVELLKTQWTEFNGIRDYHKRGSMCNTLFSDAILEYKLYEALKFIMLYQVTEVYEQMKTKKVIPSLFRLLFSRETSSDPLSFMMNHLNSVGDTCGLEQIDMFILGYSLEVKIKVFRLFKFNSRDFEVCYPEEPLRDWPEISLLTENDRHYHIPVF
Method in brief: as §1

OTUB1 = OTUB1 (UniProt Q96FW1)
Method in brief: as §1

OTUD4 = biological target: T4, OTUD4 (UniProt Q01804)
T4 sequence (whole entry): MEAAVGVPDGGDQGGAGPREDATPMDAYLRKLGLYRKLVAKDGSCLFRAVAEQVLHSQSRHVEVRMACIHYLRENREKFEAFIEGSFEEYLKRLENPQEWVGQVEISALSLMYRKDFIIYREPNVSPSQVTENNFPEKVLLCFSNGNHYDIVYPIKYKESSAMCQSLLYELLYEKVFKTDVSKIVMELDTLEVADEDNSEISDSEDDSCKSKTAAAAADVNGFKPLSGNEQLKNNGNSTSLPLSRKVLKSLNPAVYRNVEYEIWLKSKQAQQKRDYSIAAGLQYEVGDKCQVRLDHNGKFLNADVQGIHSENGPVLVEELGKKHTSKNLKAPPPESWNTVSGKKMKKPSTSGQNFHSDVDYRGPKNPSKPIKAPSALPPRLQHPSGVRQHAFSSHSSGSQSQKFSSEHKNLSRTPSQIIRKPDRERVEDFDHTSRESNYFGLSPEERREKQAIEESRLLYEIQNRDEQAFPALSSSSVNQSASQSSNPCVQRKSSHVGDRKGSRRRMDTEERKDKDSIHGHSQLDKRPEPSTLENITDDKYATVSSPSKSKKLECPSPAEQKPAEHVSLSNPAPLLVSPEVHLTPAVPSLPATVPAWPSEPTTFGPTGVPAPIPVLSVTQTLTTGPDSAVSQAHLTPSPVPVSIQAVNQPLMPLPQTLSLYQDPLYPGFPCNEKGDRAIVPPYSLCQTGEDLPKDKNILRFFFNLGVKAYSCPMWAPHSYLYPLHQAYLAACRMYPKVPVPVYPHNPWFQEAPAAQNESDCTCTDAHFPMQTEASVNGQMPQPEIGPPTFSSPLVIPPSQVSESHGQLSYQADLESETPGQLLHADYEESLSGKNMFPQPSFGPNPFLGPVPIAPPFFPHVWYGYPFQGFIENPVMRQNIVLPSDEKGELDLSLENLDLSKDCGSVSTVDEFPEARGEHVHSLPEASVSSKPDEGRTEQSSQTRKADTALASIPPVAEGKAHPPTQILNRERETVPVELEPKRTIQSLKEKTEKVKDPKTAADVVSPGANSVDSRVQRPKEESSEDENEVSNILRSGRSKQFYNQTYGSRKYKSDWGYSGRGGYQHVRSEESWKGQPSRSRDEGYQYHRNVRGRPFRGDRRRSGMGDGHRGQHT
Method in brief: as §1

OTUD5 = biological target: T5, OTUD5 (UniProt Q96G74)
T5 sequence (whole entry): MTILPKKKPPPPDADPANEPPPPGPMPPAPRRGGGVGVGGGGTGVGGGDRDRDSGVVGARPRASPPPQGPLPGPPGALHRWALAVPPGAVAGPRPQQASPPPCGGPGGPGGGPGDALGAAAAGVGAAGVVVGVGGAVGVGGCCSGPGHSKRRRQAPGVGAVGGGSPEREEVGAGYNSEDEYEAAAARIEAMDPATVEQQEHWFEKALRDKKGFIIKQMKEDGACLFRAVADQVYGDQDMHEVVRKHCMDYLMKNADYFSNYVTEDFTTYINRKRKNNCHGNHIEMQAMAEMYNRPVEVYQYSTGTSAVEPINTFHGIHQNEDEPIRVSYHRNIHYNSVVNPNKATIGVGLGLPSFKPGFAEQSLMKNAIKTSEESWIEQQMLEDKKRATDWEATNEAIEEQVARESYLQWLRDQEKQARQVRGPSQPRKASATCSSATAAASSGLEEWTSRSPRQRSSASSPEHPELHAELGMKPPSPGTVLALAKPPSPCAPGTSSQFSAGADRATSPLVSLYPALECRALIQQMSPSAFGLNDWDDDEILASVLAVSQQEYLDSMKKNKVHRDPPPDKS
Method in brief: as §1

Measured: log2 ratio of Biotin-Ahx-Ub-VS probe labelling

Sequence of OTUB1 (Q96FW1 whole entry): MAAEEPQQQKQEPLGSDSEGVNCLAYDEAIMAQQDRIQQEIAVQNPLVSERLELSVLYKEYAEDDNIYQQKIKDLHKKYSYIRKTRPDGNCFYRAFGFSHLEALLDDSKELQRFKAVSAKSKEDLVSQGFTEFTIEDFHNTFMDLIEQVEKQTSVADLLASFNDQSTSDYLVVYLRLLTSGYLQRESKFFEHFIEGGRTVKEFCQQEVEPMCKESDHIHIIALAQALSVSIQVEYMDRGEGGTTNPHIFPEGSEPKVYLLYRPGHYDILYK
Sequence of EIF3H (O15372 whole entry): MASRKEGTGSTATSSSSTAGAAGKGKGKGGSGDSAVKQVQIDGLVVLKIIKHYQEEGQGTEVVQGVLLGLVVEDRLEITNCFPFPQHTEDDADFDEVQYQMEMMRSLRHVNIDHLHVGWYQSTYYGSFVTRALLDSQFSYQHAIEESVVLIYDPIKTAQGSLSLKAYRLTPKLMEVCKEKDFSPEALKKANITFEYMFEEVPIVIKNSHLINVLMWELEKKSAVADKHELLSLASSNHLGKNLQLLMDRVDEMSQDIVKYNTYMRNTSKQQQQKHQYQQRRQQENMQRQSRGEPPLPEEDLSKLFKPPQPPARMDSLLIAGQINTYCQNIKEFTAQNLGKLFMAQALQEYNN
Sequence of ATXN3 (P54252 whole entry): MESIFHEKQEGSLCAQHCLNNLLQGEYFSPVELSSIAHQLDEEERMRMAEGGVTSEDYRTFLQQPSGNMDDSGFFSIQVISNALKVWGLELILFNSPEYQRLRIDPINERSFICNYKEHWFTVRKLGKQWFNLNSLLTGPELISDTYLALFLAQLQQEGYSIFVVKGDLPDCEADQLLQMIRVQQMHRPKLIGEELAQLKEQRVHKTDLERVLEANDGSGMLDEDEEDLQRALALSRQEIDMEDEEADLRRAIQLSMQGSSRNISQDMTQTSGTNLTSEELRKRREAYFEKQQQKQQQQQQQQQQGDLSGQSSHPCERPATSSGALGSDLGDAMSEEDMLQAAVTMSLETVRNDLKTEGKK
Sequence of EIF3F (O00303 whole entry): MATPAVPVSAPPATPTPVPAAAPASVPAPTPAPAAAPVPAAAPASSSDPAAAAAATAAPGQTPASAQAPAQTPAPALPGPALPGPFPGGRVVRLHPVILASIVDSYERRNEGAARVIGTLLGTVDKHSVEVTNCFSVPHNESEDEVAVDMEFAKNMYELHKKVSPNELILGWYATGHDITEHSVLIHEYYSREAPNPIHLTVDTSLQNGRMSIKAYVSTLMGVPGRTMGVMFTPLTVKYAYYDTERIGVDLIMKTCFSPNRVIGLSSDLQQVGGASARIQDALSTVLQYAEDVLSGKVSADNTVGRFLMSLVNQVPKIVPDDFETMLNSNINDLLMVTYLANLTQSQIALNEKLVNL

Cl.O=C(CCl)N1CC(c2ccc(Br)cn2)C1
active: BAP1 -1.49
inactive: ALG13 0.23 | ATXN3 -0.38 | EIF3F -0.158 | EIF3H 0.134 | FAM105A 0.0979 | OTUB1 -0.157 | OTUD4 -0.553 | OTUD5 -0.45
